Measurements from PubChem BioAssay (NCI).
Compounds without any hit were thinned out: in the full panel of roughly 83,000, 20% have a hit.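 Cells were grown in 96-well plates and exposed to the test compound at a single concentration for 48 hours; results are reported as percent growth, with values below 10 considered active.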 Unmarked numbers belong to inactive results. Activity calls are given as the source filed them.

Assays:
Assay in all cases: NCI-60 one-dose screen, 48 h (100 = growth as untreated, 0 = no growth, -100 = all killed)
Conditions in all cases: 10 µM unless noted
SK-MEL-2 melanoma = tested on: SK-MEL-2 melanoma
EKVX NSCLC = tested on: EKVX NSCLC
SN12C renal = tested on: SN12C renal
UO-31 renal = tested on: UO-31 renal
TK-10 renal = tested on: TK-10 renal
ACHN renal = tested on: ACHN renal
CAKI-1 renal = tested on: CAKI-1 renal
A498 renal = tested on: A498 renal
CCRF-CEM leukemia = tested on: CCRF-CEM leukemia
MOLT-4 leukemia = tested on: MOLT-4 leukemia
SR leukemia = tested on: SR leukemia
RPMI-8226 leukemia = tested on: RPMI-8226 leukemia
OVCAR-8 ovarian = tested on: OVCAR-8 ovarian
OVCAR-5 ovarian = tested on: OVCAR-5 ovarian
OVCAR-4 ovarian = tested on: OVCAR-4 ovarian
SK-OV-3 ovarian = tested on: SK-OV-3 ovarian
IGROV1 ovarian = tested on: IGROV1 ovarian
OVCAR-3 ovarian = tested on: OVCAR-3 ovarian
HS 578T breast = tested on: HS 578T breast
NCI/ADR-RES ovarian = tested on: NCI/ADR-RES ovarian

Compound	growth (SK-MEL-2 melanoma)	growth (EKVX NSCLC)	growth (SN12C renal)	growth (UO-31 renal)	growth (TK-10 renal)	growth (ACHN renal)	growth (CAKI-1 renal)	growth (A498 renal)	growth (CCRF-CEM leukemia)	growth (MOLT-4 leukemia)	growth (SR leukemia)	growth (RPMI-8226 leukemia)	growth (OVCAR-8 ovarian)	growth (OVCAR-5 ovarian)	growth (OVCAR-4 ovarian)	growth (SK-OV-3 ovarian)	growth (IGROV1 ovarian)	growth (OVCAR-3 ovarian)	growth (HS 578T breast)	growth (NCI/ADR-RES ovarian)
CN1CCN(C(=O)C(C)(C)c2ccc(C(=O)Nc3cn4cc(-c5ccncc5)ccc4n3)cc2)CC1	-26.7% (active)	17.9%	15.6%	-23.7% (active)	0.354% (active)	2.6% (active)	-5.37% (active)	-63.2% (active)	16%	11.3%	11.8%	10.7%	14.6%	18.3%	2.83% (active)	9.33% (active)	6.72% (active)	-37.4% (active)	-6.52% (active)	21.1%
O=C(CCCCCCN1CC(=O)N2[C@H](c3ccc(Br)cc3)c3[nH]c4ccccc4c3C[C@@H]2C1=O)NO	60.3%	56.7%	56.6%	58.8%	40.6%	72.3%	51.5%	67.4%	21%	5.86% (active)	24%	18%	41.2%	40.5%	67.5%	49.5%	23.9%	41.5%	53%	89.6%
COc1cccc(Nc2ncnc3cc(NC(=O)CCl)ccc23)c1	-45.3% (active)	-24.4% (active)	-74.7% (active)	-93.9% (active)	-13.2% (active)	-97.6% (active)	-97.2% (active)	-5.63% (active)	-26.9% (active)	-31% (active)	-23.3% (active)	-44.8% (active)	-36.6% (active)	-82.2% (active)	-59.5% (active)	-15.9% (active)	-64.7% (active)	-82.9% (active)	-15.4% (active)	-26.4% (active)
O=C(c1c[nH]c2ccccc12)c1n[nH]c(=S)n1-c1cccc(Br)c1	85.9%	70.9%	96.3%	86.6%	106%	100%	77.2%	118%	90.6%	90.2%	76.8%	84.1%	93.5%	89.7%	87.1%	91.8%	60.6%	86.4%	93.8%	106%
CCOC(=O)/C=C1\S/C(=N\Nc2cc(=O)[nH]c3ccccc23)N(c2ccccc2)C1=O	110%	104%	98.9%	77.6%	117%	102%	92.8%	125%	101%	103%	96.6%	112%	100%	101%	84.3%	101%	105%	104%	101%	101%
Cc1ccnc(Nc2ccc([N+](=O)[O-])c(NCCN3CCOCC3)n2)c1	51.5%	96.4%	36.6%	34.2%	79.4%	38.6%	65.6%	24.9%	7.5% (active)	11.7%	9.97% (active)	26.1%	34.8%	99.1%	59.4%	62.1%	28.4%	26.1%	38.3%	43.9%
C=Cc1cnc(Nc2ccc(OC)cc2)nc1NCCCNC(=O)C1CCC1	87%	56.8%	20.6%	10.2%	26%	41.5%	14.4%	47.3%	28%	24%	9.88% (active)	43.8%	49.2%	48%	46.4%	20.4%	44.6%	48.2%	18.7%	53.5%
O=C(Cc1ccc(/C=C/C(=O)c2ncc[nH]2)cc1)Nc1cc(C(F)(F)F)cc(C(F)(F)F)c1	110%	108%	94.9%	62.9%	115%	105%	78.5%	94.3%	92.9%	67.7%	41.1%	-18% (active)	87.1%	103%	100%	105%	84.4%	59.3%	87.6%	102%
CCNc1ccc(-c2nc3ccccc3n3cccc23)cc1	87.9%	71%	78%	51.6%	82.7%	73.9%	57%	62.5%	68.2%	71.2%	76.4%	85.2%	80.9%	71%	72.7%	72.4%	64%	78.7%	78.6%	80.6%
C=C1CC[C@@H]2[C@](C)(COC(C)=O)[C@H](OC(C)=O)CC[C@@]2(C)[C@@H]1CC(Nc1ccc(S(=O)(=O)NC(C)=O)cc1)C1=CCOC1=O (stereo not given in full)	-7.41% (active)	57.5%	1.94% (active)	-58.5% (active)	2.78% (active)	-63.2% (active)	30.3%	73.4%	-27.9% (active)	0.118% (active)	2.08% (active)	-16.2% (active)	-18.2% (active)	-40.1% (active)	26.1%	67.3%	-10% (active)	-87.7% (active)	32.5%	11.9%
CCN(CC)c1ccc(CNc2cc(C)nc3ccccc23)cc1	84.2%	42.6%	75.4%	40%	67%	64.6%	53.2%	52.5%	70%	86.4%	50.5%	41.7%	63.2%	73.2%	52%	78.3%	74.8%	63.7%	85.6%	47.7%
CN1CCN(Cc2ccc(NC(=O)c3cncc(C#Cc4cnc5ccc(Cl)nn45)c3)cc2C(F)(F)F)CC1	-46.1% (active)	-22% (active)	0.38% (active)	-11.5% (active)	5.85% (active)	1.09% (active)	-13.6% (active)	-8.2% (active)	2.17% (active)	3.14% (active)	-2.72% (active)	-25.6% (active)	8.97% (active)	-4.08% (active)	-4.08% (active)	12.3%	1.12% (active)	-5.42% (active)	-14.6% (active)	2.61% (active)
CC1(C)CC[C@]2(CO)CC[C@]3(C)[C@H](CC[C@@H]4[C@@]5(C)CCCNC(C)(C)[C@@H]5CC[C@]43C)[C@H]2[C@H]1O	102%	95.2%	86.2%	72.6%	86.5%	101%	95.3%	93.4%	61.2%	54.1%	10.5%	31.4%	95%	92.8%	89.7%	92.5%	82.3%	94.3%	83.5%	93.1%
COc1ccc2[nH]cc(-c3nc(-c4c[nH]c5c(Cl)nccc45)cs3)c2c1	59.3%	62.8%	56.5%	32.4%	49.6%	16.1%	61.6%	-15.3% (active)	24.7%	41.1%	18.1%	43.5%	28.9%	99.9%	68.6%	46.9%	54.7%	75.9%	38.7%	20.7%
CC1=C2[C@@H](CC1)[C@]1(C)O[C@@](C3CCCCC3)(C[C@H]1OC(=O)CO)[C@H]2OC(=O)/C=C/c1ccccc1	80.3%	83.3%	32.1%	-5.9% (active)	97.6%	3.28% (active)	78.4%	-89.9% (active)	78.5%	67.9%	52.1%	58.5%	5.17% (active)	88.8%	92.9%	86%	85.1%	85%	-15.2% (active)	-2.43% (active)
CCCCCCCCCCCCCCCCCC1=NC(C)(C)CN1CC(C)O (stereo not given)	84.6%	78.8%	49.8%	68.8%	81.6%	80.6%	84.7%	79.1%	47.1%	34.9%	-13.6% (active)	78.8%	46.5%	89.4%	94.4%	80.9%	66.1%	46.6%	107%	69.9%
